From PubChem BioAssay
In the library only some 11% were active in any assay of this set; here they are far more common.
Tau fluor counter – counter-screen for tau fibril formation inhibitors; tau K18 P301L Alexa594 fluorescence, heparin fibrillization; Potency, µM (series often up to 57.7 µM); 280,000 tested, 0.93% active; also: nearly all actives have a fitted effect of over 55% in size
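Human tau K18 P301L (15 uM unlabeled, 0.24 uM Alexa 594-labeled) in 100 mM sodium acetate pH 7 with 20 uM heparin, 6 hr at 37 C. ThT 30 uM added, 1 hr ambient; Alexa 594 FP and total fluorescence read at 555/632 nm.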
Sfp inh – Sfp phosphopantetheinyl transferase inhibition. AID 1490. Q9F4F7. Potency, µM, most hits filed as inhibitors. Biochemical Sfp PPTase activity, qHTS. 310,000 tested, 3.5% active;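 also: the enzyme is Sfp with the accession as filed and its product quenches rhodamine fluorescence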
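Compounds were incubated with enzyme (final 15 nM) for 15 min at room temperature before substrate addition started the reaction. Fluorescence at 525 nm excitation, 598 nm emission was recorded immediately and after 30 minutes.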
G9a inh – G9a (human) methyltransferase inhibition; Q96KQ7; 350,000 tested, 8.8% active; Potency, µM (highest dose often 102 µM), actives largely listed as inhibitors; AID 504332; G9a H3K9 monomethylation, AlphaScreen, 2 h; also: nearly all actives have a fitted effect of over 75% in size
Target sequence (Q96KQ7 913-1193 limits assumed): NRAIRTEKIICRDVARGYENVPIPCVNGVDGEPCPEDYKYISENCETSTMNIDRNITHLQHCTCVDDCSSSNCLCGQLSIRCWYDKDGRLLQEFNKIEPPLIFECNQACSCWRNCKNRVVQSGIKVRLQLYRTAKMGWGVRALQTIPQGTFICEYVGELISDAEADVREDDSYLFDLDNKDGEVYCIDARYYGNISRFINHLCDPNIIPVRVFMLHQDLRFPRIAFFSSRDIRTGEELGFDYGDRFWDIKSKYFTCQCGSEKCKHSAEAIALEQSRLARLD
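Signal arises when biotinylated H3K9 peptide, once monomethylated, bridges streptavidin donor and antibody-captured acceptor beads. Enzyme at 20 nM was preincubated 15 min with test compounds; peptide 500 nM and SAM 20 uM then reacted for 2 h.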
Tau fibril ThT – tau fibrillization inhibition (ThT binding). recombinant tau K18 P301L (four-repeat tau fragment), heparin-induced fibrillization, ThT fluorescence. AID 1460. P10636. Potency, µM (doses to about 57.4 µM), actives largely listed as inhibitors. 270,000 tested, 2.1% active; also: nearly all actives have a fitted effect of over 55% in size
Target sequence (P10636 561-689 P618L limits assumed): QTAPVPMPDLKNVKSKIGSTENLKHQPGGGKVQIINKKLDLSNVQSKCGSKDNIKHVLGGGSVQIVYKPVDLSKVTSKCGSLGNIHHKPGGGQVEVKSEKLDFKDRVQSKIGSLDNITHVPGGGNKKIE
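In this qHTS, human K18 P301L tau is incubated with compound and heparin for 6 hr at 37 C, and Thioflavin T fluorescence then reports fibril load.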
Tau FP inhib – inhibitors of human tau fibril formation; P10636; K18 P301L tau heparin fibrillization, Alexa594 FP, 6 h; Potency, µM (doses to about 57.7 µM), actives largely listed as inhibitors; 280,000 tested, 0.39% active; AID 1468; also: nearly all actives have a fitted effect of over 55% in size
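FP of Alexa 594-tau after heparin (20 uM) induction. Substrate: human K18 P301L, 15 uM unlabeled, 0.24 uM labeled. Buffer 100 mM sodium acetate pH 7. 6 hr, 37 C.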
FBPA coupling cs – counter-screen for Giardia aldolase inhibitors: coupling enzyme system; 290,000 tested, 0.67% active; activity change, negative = inhibition, % at 58.2 µM, hits read low; coupling enzyme system counterscreen, AmpLite Red fluorescence; in the data active = activity change below about -30%
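Final compound at 57.5 uM, incubated 10 min at RT with coupling enzyme reagent (glyceraldehyde-3-phosphate), then 20 min with substrate and AmpLite Red detection. Fluorescence read at 525/598 nm; tests interference with the coupling assay, not aldolase inhibition.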
Hits are given with their value; - = inactive; ? = inconclusive; . = no result given; [ ] = dose if it differs, or a comment. Unless noted, calls follow the shape of the dose curve; as a rule, active = well fitted curve in the direction sought with a large enough effect; inconclusive = small, poorly fitted or top-dose-only effect, or another doubt; inactive = no such curve, though single readings can be large; an effect the other way counts as inactive or inconclusive.

SMILES | Tau fluor counter | Sfp inh | G9a inh | Tau fibril ThT | Tau FP inhib | FBPA coupling cs
O=[N+]([O-])c1ccccc1Sc1nccn1Cc1ccccc1 | - | - | 50.1µM | - | - | -
CCOc1ccc(-c2cc(CCCC(=O)NCCc3cc(OC)c(OC)c(OC)c3)no2)cc1 | - | . | - | ? | - | .
OC(CNC1CCCc2ccccc21)COc1ccc2ccccc2c1 (stereo not drawn) | - | - | 10µM | - | - | -
CCOC(=O)c1ccc(N2C(=O)C=CC2=O)cc1 | - | 3.5µM | ? | - | - | -
COCC(C)n1c(C)cc(C(=O)Cn2nc(C(=O)O)c3ccccc3c2=O)c1C (stereo not drawn) | - | - | 45µM | - | - | -
CCOc1ccccc1NC(=O)N1CCN(Cc2cc(=O)n3nc(-c4ccc(C)cc4)sc3n2)CC1 | - | . | - | - | - | .
COc1ccccc1CNC(=O)[C@@H]1CCCN1S(=O)(=O)c1ccccc1F | . | - | - | . | . | -
CCc1ccc(CNC(=O)C2Cc3cc(S(=O)(=O)N4CCCC4)ccc3N2C(C)=O)cc1 (stereo not drawn) | . | - | . | . | . | .
COc1ccc(NC(=O)CN2C(=O)NC(C)(C3CC3)C2=O)c(OC)c1 (stereo not drawn) | . | . | - | . | . | .
CN(C)c1ccc(/C=N/n2c(-c3ccccc3Br)n[nH]c2=S)cc1 | - | 56µM | 0.71µM | . | - | -
CC1=CC2C(C)(C)CC(=O)C[C@]2(C)CC1COc1ccc2c(c1)CC(=O)C=C2 (stereo partly drawn) | - | - | . | - | - | -
N#Cc1ccccc1NC(=S)NC(=O)c1cccs1 | . | 31.6µM | 11.2µM | . | . | -
COc1ccc(NC(=S)NC(NC(=O)c2ccc(Cl)cc2Cl)C(Cl)(Cl)Cl)c([N+](=O)[O-])c1 (stereo not drawn) | ? | - | ? | ? | - | -
O=C1CCCC2=C1C1(O)C(=O)c3ccccc3C1(O)O2 (stereo not drawn) | - | - | -[12.7 µM] | 3.55µM | ? | -
CCOC(=O)c1c(Nc2cccc(C(=O)OC)c2)nnc(-c2ccccc2)c1-c1ccccc1 | - | . | ? | ? | - | .
CCN(CC)C(=O)Cn1cc(C(=O)C(=O)N2CC=C(c3ccccc3)CC2)c2ccccc21 | - | - | 50µM | ? | - | -
Cc1ccc(C)c(N(C)C(=O)Cc2c(C(=O)O)[nH]c3ccc(Cl)cc23)c1 | - | . | - | ? | - | .
CC(C)Nc1oc(Cc2cccc3ccccc23)nc1C#N | - | - | 45µM | - | - | -
CCOC(=O)c1ccc(NC2SC(=O)N(Cc3cccc(C(=O)O)c3)C2=O)cc1 (stereo not drawn) | - | . | 2.8µM | - | - | .
COc1ccccc1C(=O)NCCC(=O)Nc1ccc(OC(F)(F)F)cc1 | . | - | - | . | . | -
Cn1c(-c2ccc(Cl)cc2)cnc1NCc1cc2c(cc1[N+](=O)[O-])OCO2 | ? | ? | 20µM | ? | - | -
CCC(C)C(NC(=O)OC(C)(C)C)C(=O)NC1COC2CC(n3cc(F)c(=O)[nH]c3=O)OC12 (stereo not drawn) | . | - | . | . | . | -
COc1ccc2[nH]c(=O)c(CN(Cc3ccco3)Cc3nnnn3Cc3ccccc3)cc2c1 | - | 56µM | 50µM | - | ? | -
Cc1ccc2c(c1)NC(=O)c1cccc([N+](=O)[O-])c1CO2 | - | - | 50.1µM | - | - | -
O=C(O)CSc1nnc2n(-c3ccccc3)c(=O)c3ccccc3n12 | . | - | - | . | . | -
SMILES | Tau fluor counter | Sfp inh | G9a inh | Tau fibril ThT | Tau FP inhib | FBPA coupling cs
N#C/C(=C\c1ccco1)C(=O)NCc1ccccc1 | - | - | - | - | - | -
COCCn1c(C)c(C)c(S(=O)(=O)c2ccccc2)c1N | . | - | 35.5µM | . | . | -
CN(C)c1ccc(C(=O)Nc2sc(Nc3ccccc3)nc2C(N)=O)cc1 | 11.2µM[quencher] | . | - | 1.12µM | - | .
Brc1ccc(OCCCN2CCOCC2)cc1 | - | - | 28µM | - | - | -
CCCCCCCCCCOC(=O)Cn1c(COc2ccccc2C)[n+](C)c2ccccc21 | . | 44.7µM | - | . | . | -
O=C(c1ccccc1)c1cnc2ccc(Cl)cc2c1N1CCOCC1 | - | - | 50µM | - | - | -
CCn1c(SCC(=O)Nc2ccccc2C(=O)OC)nnc1-c1ccoc1C | - | - | - | - | - | -
CC(=O)N(CCC(Cc1ccccc1)c1ccc2c(c1)OCO2)Cc1ccccc1F (stereo not drawn) | - | 71µM | - | ? | - | -
O=[N+]([O-])c1ccc(O)c(/C=N/n2c(-c3ccccc3)n[nH]c2=S)c1 | . | ? | -[0.501 µM] | . | . | -
O=C(N/C(=C\c1ccco1)C(=O)N1CCCC1)c1ccccc1 | . | - | 40µM | . | . | -
COc1ccc(N2CC(NC(=O)c3cccs3)CC2=O)cc1OC (stereo not drawn) | - | . | - | - | - | .
CCCOC(=O)c1cc(NC(=O)/C=C/c2ccccc2)ccc1O | - | - | - | - | - | -
COCCCN(C(=O)c1cc(-c2ccco2)nc2ccccc12)c1c(N)n(Cc2ccccc2)c(=O)[nH]c1=O | . | . | 44.7µM | . | . | .
O=C(CNC(=O)c1ccco1)NCC(=O)OCc1cccc(Cl)c1 | - | - | - | - | - | -
Cc1nc(N2CCCC2)c2c(C(=O)Nc3cccc(Cl)c3C)c(C)oc2n1 | - | . | - | - | - | .
CC(=O)c1ccc(N(C)C)c2c(N(C)C)cccc12 | - | - | - | - | - | -55
CCC(=O)/C=C1\Sc2ccc(OC)cc2N1CC | - | 50µM | 50µM | ? | - | -
O=C(NCCNc1ccccc1[N+](=O)[O-])c1cc(F)c(F)cc1Cl | . | - | ? | . | . | -
Cc1ccc(S(=O)(=O)NCC2CCC(C(=O)NCCc3ccccc3)CC2)cc1 (stereo not drawn) | - | . | - | ? | - | .
CSC1=C(C#N)C(c2ccccc2Cl)C2=C(CCCC2=O)N1 (stereo not drawn) | - | - | - | - | - | -
COc1cc(/C=N/N=C(N)N)ccc1OCc1ccc(Cl)cc1 | ? | 16µM | ? | - | - | -
Cc1cc(=O)[nH]c2nnc(SCc3ccc(Cl)c(Cl)c3)n12 | - | . | - | - | - | .
CC(=O)OCC1(C)CN(c2ccccc2)N(C(C)=O)C1=O (stereo not drawn) | - | - | 25µM | ? | ? | -
CCC1(C)CC2(CCCN(CCC(=O)c3ccccc3)C2)CCO1 (stereo not drawn) | - | - | 50.1µM | ? | - | -
CCN(Cc1ccccc1)C(c1cc2cc(C)ccc2[nH]c1=O)c1nnnn1CCOC (stereo not drawn) | - | - | ? | - | - | -
SMILES | Tau fluor counter | Sfp inh | G9a inh | Tau fibril ThT | Tau FP inhib | FBPA coupling cs
CCOC(=O)c1sc2nc(C)nc(NC3CCC(O)CC3)c2c1C (stereo not drawn) | . | - | - | . | . | -
Cc1cccc(C)c1NC(=O)CN(C)CC(=O)Nc1ccccc1Oc1ccccc1 | - | - | - | - | - | -
Cc1ccccc1NC(=O)Nc1ccc(C(F)(F)F)cc1 | - | - | - | - | ? | -
CCN(c1cccc(C)c1)S(=O)(=O)c1c(C)nc2sc(C)cn2c1=O | - | . | - | - | - | .
CCOC(=O)Cn1nnnc1CN(Cc1ccc(OC)cc1)Cc1cc2cc(CC)ccc2[nH]c1=O | - | 17.8µM | ? | - | - | -
Cc1ncoc1C(=O)N1CCCC(C(=O)c2cccc(C(F)(F)F)c2)C1 (stereo not drawn) | - | - | - | - | - | -
CCOC(=O)C1CCCN(S(=O)(=O)c2ccc3[nH]c(=O)oc3c2)C1 (stereo not drawn) | - | . | - | - | - | .
